Assay results published in PubChem BioAssay AID1347431 (National Center for Advancing Translational Sciences (NCATS), 2020).
The campaign covered roughly 1,200 compounds. Fewer than 10 were called active. These entries were drawn from the full list. Values without a mark were called inactive. Calls follow the shape of the dose curve; as a rule, active = well fitted curve in the direction sought with a large enough effect; inconclusive = small, poorly fitted or top-dose-only effect, or another doubt; inactive = no such curve, though single readings can be large or run the other way.

test: Confirmatory qHTS assay for inhibitors of Activation Induced Cytidine Deaminase (AID): UDG signals; settings: UDG coupled enzyme activity counter-screen; series mostly up to 115 µM; activity change, negative = inhibition: at the top concentration; also: 0% is about no effect
Description: Assay Provider (PI) Patricia Gearhart Ph.D.
National Institute on Aging
National Institute of Health (NIH), Bethesda, MD
Assay Provider (PI) Rahul Kohli Ph.D.
Perelman School of Medicine
University of Pennsylvania, Philadelphia, PA
Activation-Induced Deaminase (AID) is a cytosine deaminase which converts cytosine into uracil within stretches of ssDNA. The presence of uracil in DNA initiates a cascade of mutagenic DNA repair to introduce point mutations and DNA double strand breaks. Specific targeting of AID to the immunoglobulin heavy chain loci (Igh) promotes mutagenesis in the antibody variable region for somatic hypermutation (SHM) or switch regions leading to class switch recombination (CSR). However, AID also plays a role in accumulating unnecessary mutations across the genome. Mis-targeting of AID results in the initiation of tumor development and leads to greater drug resistance among cancer cells when continually expressed. To identify an AID inhibitor, a small molecule library will be screened in collaboration with NCATS core facility at NIH. To confirm biological function, inhibitors will be examined in an in vitro murine B-cell activation assay and subsequent secondary validation screens. Top molecules will be further screened to identify inhibitory efficacy against a wild type primary splenocytes assay. Using these approaches, we hope to identify a small molecule with great efficacy and low toxicity for use as a molecular probe to further characterize AID's intricacies, or even as a therapeutic.
A FRET based analysis of cytosine deamination, was developed to identify potential inhibitors of AID catalytic activity. This screen has two signal output, Read 1 evaluates the AID inhibition response. The second readout (Read 2) evaluates UDG response and is uses as a counterscreen to exclude false positive inhibitors. Inhibition in AID and inactivity in the UDG signal is the desired outcome for this assay.
SEQUENCE No. (e.g., 1, 2, 3, etc.); […] (e.g., Cells, Incubation, Reagent, etc.); VALUE; DESCRIPTION
1a; Reagent; 3 uL; [4/3x] 1 uM AID/2.67 U/mL UDG
1b; Reagent; 3 uL; 2 U/mL UDG
1c; Reagent; 3 uL; 1 uM AID
2a; Compound; 46 nL; Follow-up plates (0.64 uM - 10 mM)
2b; Control; 46 nL; ATA ([…] - 10 mM)
3; Time; 10 min; incubation at room temperature
5; Time; 4 hr; incubation at room temperature
6; Reagent; 4 uL; [2x] 250 mM NaOH
7; Time; 15 sec; centrifuge at 1000 rpm
8; Time; 30 min; incubation at room temperature
9a; Detection; fluorescence (Read 1: AID); EnVision (PerkinElmer) plate reader, 540 excitation and 590 emission filters
9b; Detection; fluorescence (Read 2: UDG); EnVision (PerkinElmer) plate reader, 560 excitation and 665 emission filters
NOTES (numbers refer to sequence above)
1a; Reagents were dispensed in a medium-binding black solid-bottom Greiner plates (789176F) using a BioRptr liquid dispenser. Dispense 3 uL of [4/3x] 1 uM AID (provided by Kohli lab) and [4/3x] 2 U/mL UDG (NEB M0280L) into columns 1, 2, 5 to 48.
1b; Dispense 3 uL of [4/3x] 2 U/mL UDG into column 3.
1c; Dispense 3 uL of [4/3x] 1 uM AID into column 4.
2a; Compound (7-points [uM]: 0.64; 3.2; 16; 80; 400; 2,000; 10,000; […]) double pin-transferred (Dip Factor = 2) using the Kalypsys (Wako USA) pintool equipped with a 1536 pinhead for a final concentration range of 7.32 nM - 114 uM.
2b; 10 mM Aurintricarboxylic Acid (Sigma A1895) (ATA, 8-point, n = 2, 1:2.5 dilution in column 2) double pin-transferred (Dip Factor = 2) using the Kalypsys (Wako USA) pintool equipped with a 1536 pinhead for a [final] range of 186 nM - 114 uM.
3; Room temperature incubation.
4; Dispense 1 uL of substrate mixture from the Kohli lab [4x] […] DJC20 and [4x] 250 nM DJC23 into columns 1 to 48 .
5; Room temperature incubation.
6; Dispense 4 uL of substrate mixture [2x] 250 mM NaOH into columns 1 to 48.
7; Centrifugation step to remove bubbles.
8; Room temperature incubation
9a; Fluorescence signal (column label AID) was read using the EnVision plate reader. […]

Row | SMILES | activity change, negative = inhibition [%] | outcome
1 | CC(=O)N1CCc2c(sc3c2c(=O)n(Cc2ccccc2)c(=O)n3Cc2cccc(Cl)c2)C1 | -4.28 | 
2 | CCc1ccc(NC(=O)c2cnn(-c3c(C)cccc3C)c2C2CCN(C(=O)OC(C)(C)C)CC2)cc1 | -11.8 | 
3 | CCOc1ccc(CNC(=O)c2c(C)nn(-c3ccc(F)cc3)c2-n2cccc2)cc1 | 6.32 | 
4 | COc1cc2c(cc1OC)C(COc1cc(C)cc(C)c1)N(C(=O)C(C)(C)C)CC2 (stereo not given) | 6.45 | 
5 | COc1cc(NC(=O)Cn2cc(S(=O)(=O)N3CCC(C)CC3)c3ccccc3c2=O)cc(OC)c1OC | -13.2 | 
6 | COc1ccc(C)cc1N(C)C(=O)c1c2c(nc3ccccc13)C(=O)N(C1CCCCC1)C2 | -0.876 | 
7 | COc1cccc(C(=O)Nc2nc3nc(C)c(Cc4ccccc4)c(=O)n3[nH]2)c1 | 12.2 | 
8 | Cn1c2ccccc2c2c(C(=O)N3CCN(c4cccc(C(F)(F)F)c4)CC3)cn(C3CCCCC3)c(=O)c21 | -7.55 | 
9 | O=C(CSc1nc(-c2ccc(F)cc2)nc2c1Cc1ccccc1O2)Nc1cccc(C(=O)O)c1 | 5.5 | 
10 | CC(C)Oc1ccc(C(=O)NCCc2csc(-c3cccc(F)c3)n2)cc1 | 2.66 | 
11 | CCc1ccc(OCC(=O)N(Cc2ccco2)Cc2ccco2)cc1 | -2.86 | 
12 | Cc1ccc2c(c1)C(c1ccc(F)cc1)N(C(=O)c1ccc(OC(C)C)cc1)CC(=O)N2 (stereo not given) | -1.56 | 
13 | Cc1ccc(Cl)cc1N1CCN(C(=O)c2nn(C)c3c2CS(=O)(=O)c2ccccc2-3)CC1 | -8.81 | 
14 | CC(C)c1ccc(NC(=O)CSC2=Nc3ccccc3C3=NC(CCC(=O)NCc4ccco4)C(=O)N23)cc1 (stereo not given) | -3.36 | 
15 | CCOc1ccc(CCNC(=O)c2cn(CC)c3ccc(S(=O)(=O)N4CCCCCC4)cc3c2=O)cc1OCC | -15.9 | 
16 | COc1cccc(CNC(=O)c2oc3ccc4c(c3c2C)C(=O)CC(C)(C)O4)c1OC | 0.26 | 
17 | O=C(NCCn1cc(SCc2ccccc2F)c2ccccc21)c1cccs1 | -4.8 | 
18 | Cc1ccc(Cl)cc1NC(=O)c1oc2c(c1C)-c1[nH]ncc1CC2 | -4.49 | 
19 | CN(C)c1ccc(Nc2ncnc3sc4c(c23)CCCC4)cc1 | 0.0322 | 
20 | CCOC(=O)c1c(Oc2ccc(C(C)=O)cc2)nnc(-c2ccccc2)c1-c1ccccc1 | 2.33 | 
21 | O=C(O)c1ccc2c(c1)N(Cc1ccc(F)cc1Cl)C(=O)c1ccccc1S2 | 12.6 | 
22 | CCCCCN1C(C(=O)c2ccccc2)=C(OC(=O)CC)c2ccccc2S1(=O)=O | -0.103 | 
23 | O=C(CCS(=O)(=O)c1nc(-c2cccs2)cc(C(F)(F)F)n1)Nc1ccc(OC(F)(F)F)cc1 | 0.452 | 
24 | CCc1ccc(C(c2ccccc2)c2c(C)[nH]c3ccccc23)s1 (stereo not given) | -1.17 | 
25 | Cc1ccc2c(c1)-c1ncc(C(=O)c3cc(Br)ccc3O)cc1CO2 | -6.67 | 

Row | SMILES | activity change, negative = inhibition [%] | outcome
26 | Cc1ccc(Nc2nnc(-c3ccc(C)c(S(=O)(=O)N4CCN(C)CC4)c3)c3ccccc23)c(C)c1 | -0.466 | 
27 | CCn1c(=O)c2cc(C(=O)NCCCN(C)Cc3ccccc3)sc2c2ccccc21 | -13.6 | 
28 | COc1ccc(CCNC(=O)c2cc(Nc3cc(C)cc(C)c3)nc3ccccc23)cc1OC | -13.1 | 
29 | Cc1ccc(-c2nc3nc(C)cc(C)n3c2Nc2ccc3c(c2)OCCO3)cc1 | -7.65 | 
30 | Cc1ccc(C)c(N2CCN(C(=O)c3cc(S(=O)(=O)N4CCCCC4)cn3C)CC2)c1 | -7.73 | 
31 | Cc1cc(C)c(NC(=O)CCCn2c(C)c3cnn(-c4ccccc4)c(=O)c3c2C)c(C)c1 | -9.84 | 
32 | CCOC(=O)c1ccc(-n2c(N)c(C(=O)OC)c3nc4ccccc4nc32)cc1 | -1.19 | 
33 | Cc1ccc(C(=O)c2cn(Cc3ccccc3)c3ccccc3c2=O)cc1 | 0.0583 | 
34 | COc1cccc(-c2nc3cc(NC(=O)c4ccc(C)c([N+](=O)[O-])c4)ccc3o2)c1 |  | inactive
35 | Cc1ccc2c(c1)-c1c(cnn1CC(=O)N1CCN(c3cccc(C(F)(F)F)c3)CC1)CO2 | -13.8 | 
36 | O=C(CC1N=C2c3ccccc3N=C(SCc3ccccc3F)N2C1=O)NCc1ccc2c(c1)OCO2 (stereo not given) | 1.74 | 
37 | Cc1nn(C(=O)c2ccccc2)c(C)c1Sc1ccc(Cl)cc1 | -0.373 | 
38 | Cc1ccc(C)c(NC(=O)CSc2nccn2-c2cccc(C)c2C)c1 | -9.11 | 
39 | O=C(c1cccc(Cl)c1)N(Cc1ccco1)Cc1ccccc1Cl | -2.38 | 
40 | Cc1cccc(-c2nnc(SCC(=O)N3CCCc4ccccc43)o2)c1 | -1.78 | 
41 | CCc1ccccc1NC(=O)[C@H](Cc1ccccc1)N1Cc2ccccc2C1=O | -5.74 | 
42 | COc1ccc(Cn2cc(C(=O)c3ccc(OC)cc3)c(=O)c3cc4c(cc32)OCCO4)cc1 | 2.39 | 
43 | Cc1cc(C)c2c(CC(=O)N(Cc3ccc(Cl)cc3)Cc3ccco3)coc2c1 | 2.44 | 
44 | Cc1ccc(N(Cc2cccs2)C(=O)c2ccccc2)cc1 | -1.63 | 
45 | COc1ccc(Nc2cc(C)c3cc(NC(=O)COc4cccc(C)c4)ccc3n2)cc1 | -15.8 | 
46 | CCN(C(=O)c1cc2cc3ccc(OC)cc3nc2o1)c1cccc(C)c1 | -18.5 | 
47 | COc1ccc(-c2cn3c(n2)sc2cc(C(=O)NCCCN4CCCCC4)ccc23)cc1 | -3.99 | 
48 | COc1ccc(CCNC(=O)CS(=O)Cc2nc(-c3ccc(C)cc3)oc2C)c(OC)c1 (stereo not given) | -3.01 | 
49 | COc1ccc(Cl)cc1NC(=O)CSc1nc(=O)n(Cc2ccco2)c2c1CCC2 | -1.64 | 
50 | COc1ccc(C(=O)c2cn(Cc3ccccc3F)c3cc4c(cc3c2=O)OCCO4)cc1OC | 5.33 | 
